# Screening results (PubChem BioAssay)
# TGFb SMAD3 inh = qHTS for Inhibitors of TGF-b; hit rate 1.2% among 410,000; HepG2 CAGA-GFP TGF-b/SMAD3 reporter, GFP fluorescence, 18 h; TGF-beta stimulated, 500 pg/mL final; Potency, µM (doses to about 46.1 µM), for the others: at the top dose activity, negative = inhibition, hits mostly inhibitors; further: on the % scale 0 is the no-effect control and ±100 the full control effect; nearly all actives have a fitted effect of over 65% in size
#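 Read-out: total well GFP (ex488/em500-530) summed from mean per-cell fluorescence. Cells: HEPG2 CAGA-GFP, 1% FBS DMEM, 18 h at 37 degrees C with 500 pg/mL final TGF-beta. Unstimulated wells served as the full-inhibition control; stimulated DMSO wells = 0%.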
# ATXN2 expr inh = Primary qHTS for Inhibitors of ATXN expression; HEK-293 ATXN2-luciferase reporter, luminescence, 24 h; Potency, µM (titrated, usually from 57 µM), for the others: top-dose activity change, negative = inhibition, most hits filed as inhibitors; hit rate 0.72% among 360,000; AID 1745845, 2022; further: on the % scale 0 is the no-effect control and ±100 the full control effect; nearly all actives have a fitted effect of over 55% in size
#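 qHTS (up to 57 uM final) was run with 24 h compound exposure of reporter cells at 37 °C. Each well was multiplexed: SteadyGlo luminescence measured ATXN2-luciferase expression after a fluorogenic Gly-Phe-AFC viability readout (25 uM final).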
# ALOX12 inh = Primary qHTS assay for inhibitors of human arachidonate 12S-lipoxygenase (ALOX12): Round 2 | Polyunsaturated fatty acid lipoxygenase ALOX12 (Homo sapiens), P18054 | purified 12hLO, xylenol orange hydroperoxide absorbance | Potency, µM (titrated, usually from 108 µM), without a hit: at the highest dose activity change, negative = inhibition, most hits filed as inhibitors | hit rate 1.1% among 580,000; further: on the % scale 0 is the no-effect control and ±100 the full control effect
# Target sequence (P18054 whole entry, looked up): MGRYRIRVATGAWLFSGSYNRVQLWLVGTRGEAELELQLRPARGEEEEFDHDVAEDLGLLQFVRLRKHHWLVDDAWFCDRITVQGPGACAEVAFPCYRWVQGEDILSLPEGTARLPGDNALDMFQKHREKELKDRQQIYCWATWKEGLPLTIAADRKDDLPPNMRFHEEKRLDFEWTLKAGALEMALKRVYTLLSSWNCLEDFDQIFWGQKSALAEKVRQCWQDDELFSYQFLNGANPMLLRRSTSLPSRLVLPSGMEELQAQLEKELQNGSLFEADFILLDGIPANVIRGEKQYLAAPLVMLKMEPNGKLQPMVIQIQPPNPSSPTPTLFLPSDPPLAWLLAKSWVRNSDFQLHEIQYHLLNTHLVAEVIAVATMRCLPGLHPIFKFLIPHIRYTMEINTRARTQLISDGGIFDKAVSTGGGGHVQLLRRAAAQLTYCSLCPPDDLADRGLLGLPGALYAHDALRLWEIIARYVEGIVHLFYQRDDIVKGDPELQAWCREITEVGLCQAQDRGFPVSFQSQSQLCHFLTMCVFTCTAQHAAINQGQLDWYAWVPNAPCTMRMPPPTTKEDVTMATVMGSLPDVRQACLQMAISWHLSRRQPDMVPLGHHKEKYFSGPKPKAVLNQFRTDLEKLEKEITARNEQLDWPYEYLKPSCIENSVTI
#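 Hydroperoxide product was detected by ferrous iron/xylenol orange as the 573 to 405 nm absorbance ratio. Arachidonic acid at 40 uM (final) was turned over for 30 min at room temperature by 150 nM human 12hLO, pH 7.0 Hepes buffer, after 15 min compound preincubation.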
# HepG2 tox = qHTS for Inhibitors of TGF-b: Cytotox Counterscreen. HepG2 CAGA-GFP viability, ATP luminescence, 18 h. Potency, µM (highest dose often 46.1 µM), inactives show top-dose activity change, negative = cytotoxicity, hits mostly cytotoxic. hit rate 0.76% among 410,000. AID 588856, 2011
#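 CellTiter-Glo luminescence gave cytotoxicity after 18 hours at 37 degrees C. The cells were HepG2 CAGA-GFP in 1% FBS DMEM, stimulated with 500 pg/mL TGF-beta after compound addition. %Activity was normalised to no-cell wells (complete cell-killing) and DMSO (no toxicity), and curves were fitted and classified.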
# ATXN viability = Viability Counterscreen for Primary qHTS for Inhibitors of ATXN expression; hit rate 0.49% among 400,000; S2 cells (HEK-293 line with an ATXN2-luciferase reporter) viability, CellTiter-Fluor protease fluorescence, 24 h; Potency, µM (doses to about 56.7 µM), actives largely listed as cytotoxic; further: nearly all actives have a fitted effect of over 40% in size
# * marks the source's active call; other numbers are inactive results; i = inactive; ? = inconclusive; · = no result given; ! = not active in a repeat; [ ] = remark or other dose. An excerpt weighted towards active compounds, which were near 2.7% of everything screened. The call rests on the fitted dose curve; in most records, active means well fitted curve in the direction sought with a large enough effect; inconclusive means small, poorly fitted or top-dose-only effect, or another doubt; inactive means no such curve, though single readings can be large; an effect the other way counts as inactive or inconclusive. Potency means the concentration at half of the fitted maximal effect.
SMILES,TGFb SMAD3 inh,ATXN2 expr inh,ALOX12 inh,HepG2 tox,ATXN viability
COc1ccc(CC(NC(=O)c2nn(C)c(=O)c3ccccc23)c2ccc(OC)cc2)cc1 (configuration not stated),·,·,-11%,·,·
Fc1cccc(Cl)c1C1NC(=S)NC2=C1CCc1ccccc12 (configuration not stated),·,·,40µM*,·,·
CCc1cccc2c1Sc1ccccc1CC2N1CCNCC1 (configuration not stated),?,·,?,-134%,·
CC(C)/C=C(/C(=O)c1ccc(Cl)cc1Cl)n1cncn1,-5%,·,?,-30%,i
CCC(=O)Nc1cccc(-c2cnc3ccccc3n2)c1,11%,48%,-21%,-9%,i
Cc1cccc(NC(=O)c2ccccc2NC(=O)c2nc(-c3ccccc3)oc2C)c1,·,·,35µM*,·,·
Cc1cccc(CC(=O)N2CC(C(=O)NCCc3ccncc3)C3(CCOCC3)C2)c1 (configuration not stated),·,·,29%,·,·
Clc1ccc(CNC[C@H]2Cn3c(-c4cccc(Cl)c4)cnc3CO2)cc1,·,·,-43%[176 µM],·,·
Cc1ccc(S(=O)(=O)NN=C2C(=O)C3CCC2C3Cl)cc1 (configuration not stated),12%,-5%,10µM*,1%,i
O=C(Nc1ccccc1)c1nc(S(=O)(=O)Cc2ccccc2F)ncc1Cl,3.2µM*,·,·,7.1µM*,·
O=S(=O)(c1c(Cl)cccc1Cl)N1CCCC1c1nnc2ccccn12 (configuration not stated),·,·,-19%,·,·
CC(=O)Nc1ccc(NC(=O)c2nc(S(=O)(=O)Cc3ccccc3)ncc2Cl)cc1,?,·,0%,-108%,?
COc1cc(/C=N/N2C(=O)CSC2=S)cc(Br)c1O,15%,-6%,?,8%,i
CC(C)COc1cccc(C(=O)NC(=S)Nc2cccc(NC(=O)c3ccccc3Cl)c2)c1,2%,-9%,28µM*,-20%,i
CCOc1ccc(C2=C(C(C)=O)Sc3nnc(C)n3N2C(C)=O)cc1,7.9µM*,·,-20%,-58%,·
O=C(NC(c1ccc(Cl)cc1)c1ccsc1)C1CCN(CCOc2ccc(Cl)cc2)CC1 (configuration not stated),?,?,32µM*,-108%,?
Cc1ccc(C)c(NCC(=O)c2ccc(Cl)cc2)c1,0%,1%,35µM*,-4%,i
CCC(C)(C)c1ccc(OCCCC[n+]2cccc(C)c2)c(C(C)(C)CC)c1,10µM*,?,?,-196%,?
CCCCCn1c(-c2ccco2)nc2nc3ccccc3nc21,4%,4%,35µM*,2%,i
CC(C)NC(=O)c1ccc(-n2nc(Sc3ccc(Cl)cc3)ccc2=O)cc1,·,·,-5%,·,·
Cc1ccc(CNc2oc(COc3ccccc3F)nc2C#N)cc1,·,·,0%,·,·
Cc1c(C(=O)N(C)c2ccccc2)sc2nc(-c3ccc(F)cc3)cn12,?,·,3%,-39%,·
CC(C(=O)NCCN1CCCC1)C1CCN(C(=O)c2ccc3nc(-c4ccccc4)oc3c2)CC1 (configuration not stated),·,·,0%,·,·
O=C(Cn1ncc2ccccc2c1=O)NC1CCCc2c1[nH]c1ccccc21 (configuration not stated),·,·,28µM*,·,·
COc1ccc(/C=C/C(=O)c2ccc(O)cc2)cc1COc1ccc(F)cc1,?,?,-27%,16µM*,i
SMILES,TGFb SMAD3 inh,ATXN2 expr inh,ALOX12 inh,HepG2 tox,ATXN viability
CCN(CCc1ccncc1)S(=O)(=O)c1cc(N2C(=O)CCS2(=O)=O)ccc1OC,·,·,27%,·,·
O=[S+]1([O-])NC2(CCN(CC3CCCCC3)CC2)COc2ccccc21,·,·,3%[6.33 µM],·,·
O=C(CNC(=O)c1ccccc1)N/N=C/c1cc(Br)ccc1O,-3%,28µM*,-15%,-42%,i
O=C1C(Nc2ccccc2)=CC(=O)c2ncccc21,·,·,11%[176 µM],·,·
COC(=O)c1ccc(CN(C)C(C)C(=O)Nc2cc(C)ccc2C)cc1 (configuration not stated),·,·,64%,·,·
C=C1CC(COc2cc(=O)oc3ccccc23)(c2ccccc2)OC1=O (configuration not stated),5µM*,?,2%,6.3µM*,·
COc1ccc(Br)cc1/C=C/C(=O)Nc1ccc2ccccc2c1,?,6%,-8%,-16%,?
Cc1cc(C)cc(NC(=S)N(Cc2ccc(Br)cc2)Cc2ccc(C(=O)O)cc2)c1,-25%,-19%,28µM*,0%,i
c1ccc(CNCCC(Cc2ccccc2)c2ccco2)cc1 (configuration not stated),20µM*,-4%,-24%,1%,i
COC(=O)CC/C(=N/Nc1ccc(Cl)c(Cl)c1)C(=O)OC,-12%,10%,16µM*,-8%,i
Cc1cc(NC(=O)c2cc(F)ccc2Br)n(CCC#N)n1,·,·,21%,·,·
O=C(CSc1nc(-c2ccccc2)cn1-c1ccccc1)Nc1ccccc1,-23%,-18%,8%,-3%,?
O=C(N/N=C/c1c(Cl)nc2ccccn2c1=O)c1cccnc1,?,·,3.2µM*,-112%,i
COc1ccc2nc(Nc3nc(C)cc(C)n3)nc(C)c2c1,·,·,47%,·,·
CN(C)Cc1ccc(C2CCCN2Cc2cccc3nonc23)cc1 (configuration not stated),·,·,2%,·,·
O=c1c2ccccc2nc(-c2ccccc2)n1CCOc1ccccc1,·,·,-19%,·,·
CC[C@]12c3[nH]c4cc(-c5ccco5)ccc4c3CCN1C(=O)[C@@H](CC(=O)NCC13CC4CC(CC(C4)C1)C3)C[C@@H]2C(=O)N1CCN(C(=O)C2CC2)CC1,?,?,-17%,-16%,?
C=CCSc1n[nH]c(-c2ccc(OCCC)cc2)n1,0%,47%,5%,-27%,i
Cc1ccc(C2CC(=O)C3=C(C2)OC(N)=C(C#N)C3c2ccc(Cl)c(Cl)c2)cc1 (configuration not stated),·,·,40µM*,·,·
COC(=O)c1cnc(Nc2nc(C(N)c3ccccc3Cl)cs2)nc1C(F)(F)F (configuration not stated),18µM*,?,-10%,-87%,25µM*
CC(=O)C1=C(O)C(=O)N(Cc2ccccc2)C1c1ccc(Br)cc1 (configuration not stated),0%,-15%,11µM*,13%,i
[2H]c1c([2H])c([2H])c(C(=O)c2sc(N3CCCCCC3)nc2-c2ccccc2)c([2H])c1[2H],14µM*,2%,0%,3%,i
